Here are results for 92 compounds from PubChem BioAssay AID1527 (The Scripps Research Institute Molecular Screening Center, 2009).

Screen size: about 290,000 compounds; about 2,600 (0.9%) were called active.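 How the source made its calls: active means inhibition above the mean of all tested compounds plus 3 SD, cutoff set per screening run (cut at about 7.5% in these data); inactive means the rest.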 Shown is part of a subset that was picked to be rich in actives.

The inhibition is the drop in the measured response relative to a control, in per cent.

For this test, the system named is VIM-2 metallo-beta-lactamase (Pseudomonas aeruginosa). Description: VIM-2 metallo-beta-lactamase inhibitors, primary screen, biochemical, epi-absorbance readout, Pseudomonas aeruginosa enzyme (AID 1527).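 Further: red hydrolysis product quenches plate fluorescence so inhibitors raise well fluorescence; 0% = enzyme with DMSO and 100% = DMSO without enzyme.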 To be noted: purified VIM-2, nitrocefin hydrolysis, epi-absorbance fluorescence; at 5.6 µM; stronger effect = higher value.
For the compound `Fc1ccc(-c2ccc(CNCc3ccccn3)o2)cc1Cl`, the inhibition was 38% (active).

Consider `O=S(=O)(Nc1cccc(-n2cnnn2)c1)c1cnc(Cl)c(Cl)c1`, for which the inhibition was -1.96% (inactive).

In the case of `CCOc1c(Br)cc(/C=C2\C(=O)N(CCC#N)N=C2C)cc1OC`, the inhibition is 0.69% (inactive).

Turning to `CN(C)CCSc1nc(N)c2c3c(sc2n1)COC(C)(C)C3`, the inhibition was 10.3% (active).

Consider `CN(C)c1ccnc2sc(C(=O)c3ccccc3)c(N)c12`, for which the inhibition is -2.05% (inactive).

With `COc1cccc(/C=C2\Sc3ccc(C(=O)NCC4CCCO4)cc3N(C)C2=O)c1` (configuration not stated), the inhibition was 2.03% (inactive).

`COc1ccc(C(CNC(=O)COc2ccccc2OC)N2CCCCC2)cc1` (configuration not stated): the inhibition is -0.07% (inactive).

For the compound `COCCNC(=O)c1ccccc1NS(=O)(=O)c1ccc(C)c([N+](=O)[O-])c1`, the inhibition was 0.45% (inactive).

In the case of `Cc1cc(=O)oc2c3c(cc(OCC(=O)N[C@H](C(=O)O)c4ccccc4)c12)OC(C)(C)CC3`, the inhibition was 1.96% (inactive).

For the compound `Cc1nn(-c2cc(Cl)ccc2N)c(=O)c2ccccc12`, the inhibition was -2.2% (inactive).

For the compound `O=Cc1c(Nc2ccccc2Cl)nc2ccccn2c1=O`, the inhibition was 0.26% (inactive).

On to `COc1ccccc1N(C)C(=O)c1cc(S(=O)(=O)N2CCc3ccccc32)cn1C`, for which the inhibition was -4.13% (inactive).

Take `CN1CCN(CCCNC(=O)c2cc3c(=O)oc4ccccc4c3s2)CC1`: the inhibition is 7.83% (active).

As for `O=C(Nc1ccc(N2CCOCC2)c(Cl)c1)c1ccc(S(=O)(=O)N2CCOCC2)cc1`, the inhibition is -1.9% (inactive).

On to `COCCCn1c(SCC(=O)NC2CCCC2)nnc1-c1ccccc1`, for which the inhibition is -3.05% (inactive).

With `COc1cccc(CNC(=O)Cn2c(=O)oc3cc(S(=O)(=O)N4CCCCC4)ccc32)c1`, the inhibition is -0.65% (inactive).

In the case of `CCCCn1c(SCC(=O)N2CCOCC2)nc2c1c(=O)n(C)c(=O)n2C`, the inhibition is 1.45% (inactive).

For the compound `COc1ccc(N2CCN(C(=O)c3ccccc3NC(=O)C3=C(C)OCCS3)CC2)cc1`, the inhibition is -0.86% (inactive).

For the compound `COc1ccc(/C=C2\CCCC3C2=NN(C(=O)c2scnc2C)C3c2ccc(OC)cc2)cc1` (configuration not stated), the inhibition was -4.89% (inactive).

`COc1ccc(NC(=O)C2CCC(CNS(=O)(=O)c3csc(C(N)=O)c3)CC2)cc1OC` (configuration not stated): the inhibition was 1.07% (inactive).

In the case of `CCCc1ccc(OCCNC(=O)c2ccco2)cc1`, the inhibition is 33.4% (active).

Consider `COc1ccc(-n2c(-c3ccc(OC)c(OC)c3)n[nH]c2=S)cc1`, for which the inhibition was 9.11% (active).

For `Cc1c(C=O)c2ccccc2n1CCOc1ccccc1`, the inhibition was -0.2% (inactive).

For `CCN(CC)CCCNC(=O)c1cn(C)c2ccc(S(=O)(=O)N(C)C3CCCCC3)cc2c1=O`, the inhibition was 2.02% (inactive).

On to `CCOC(=O)N1CCN(C(=O)C2CCN(S(=O)(=O)c3cc(Cl)ccc3OCC)CC2)CC1`, for which the inhibition is -1.98% (inactive).

For `COC(=O)c1c(NC(=O)c2ccc(S(=O)(=O)N3CCOCC3)cc2)sc2c1CCN(C(C)C)C2`, the inhibition is 60.3% (active).

Take `O=C(COc1ccc2c3c(c(=O)oc2c1)CCC3)NC1CCCCC1`: the inhibition is -1.01% (inactive).

As to `CCOC(=O)C1=C(O)/C(=C/c2ccc(OCC(=O)Nc3ccc(C)cc3)cc2)N=C1C`, the inhibition was -1.99% (inactive).

`CN1CCN(c2ccc(NC(=O)c3ccc4c(c3)[nH]c(=O)n4Cc3ccc(F)cc3)cc2)CC1`: the inhibition is 17.6% (active).

Consider `CCOc1cccc(-c2nn3c(-c4ccccn4)nnc3s2)c1`, for which the inhibition was 1.31% (inactive).

In the case of `O=C(CCCN1C(=O)c2cccc3cccc(c23)C1=O)N1CCN(Cc2ccc3c(c2)OCO3)CC1`, the inhibition was 4.6% (inactive).

With `CCc1ccc(N(CC(=O)NCc2cccnc2)S(=O)(=O)c2ccccc2)cc1`, the inhibition is -2.09% (inactive).

`Nc1cc(N)nc(SCc2cccc(F)c2)n1`: the inhibition was 3.79% (inactive).

For the compound `C/C(=N\Nc1ncc(Cl)cc1Cl)c1cccs1`, the inhibition is -1.51% (inactive).

Take `Cn1cnnc1SCc1nnc(-c2ccccc2Br)o1`: the inhibition was -0.36% (inactive).

For `Cc1c(C)c2c(OCC(=O)N[C@@H](C(=O)O)c3ccccc3)cc3c(c2oc1=O)CCC(C)(C)O3`, the inhibition is 10.8% (active).

As to `CCN(CC)CCN1C(=O)C2C(C(=O)Nc3ccc(Br)cc3)C3C=CC2(O3)C1C(=O)NC1CCCCC1` (configuration not stated), the inhibition was -0.9% (inactive).

In the case of `FC(F)(F)c1nnc2c3ccccc3c(Cl)nn12`, the inhibition is 4.08% (inactive).

`Cc1ccccc1NC(=O)C1CCCN(C(=O)NCc2ccccc2)C1` (configuration not stated): the inhibition is -2.35% (inactive).

As for `COc1ccccc1/C=N\Nc1cc(C)nc(-n2nc(C)cc2C)n1`, the inhibition was -5.24% (inactive).

In the case of `Cc1cc([N+](=O)[O-])c(-c2ccc(/C=N/n3cnnc3)o2)cc1Cl`, the inhibition is 40.1% (active).

For the compound `O=C1N=C(N2CCCC2)S/C1=C\c1cccc(Br)c1`, the inhibition was -0.86% (inactive).

As to `c1ccc(-c2cc(-c3ccccc3)[nH]n2)cc1`, the inhibition is -2.1% (inactive).

Regarding `CC(NS(=O)(=O)c1ccccc1)c1n[nH]c(=S)n1-c1ccccc1` (configuration not stated), the inhibition is 14.9% (active).

As for `COc1ccccc1OCCCC(=O)Nc1ccc2c(c1)OCCO2`, the inhibition is -2.36% (inactive).

Regarding `CCCCc1nc2cc(C(=O)NCCc3cnn(C)c3)ccc2o1`, the inhibition was 1.12% (inactive).

As for `CCCc1[nH]nc2c1C(c1ccc(Br)s1)C(C#N)=C(N)O2` (configuration not stated), the inhibition was 8.14% (active).

Turning to `CCCCNC(=O)c1ccccc1NC(=O)C1=C(C)OCCS1`, the inhibition was -1.59% (inactive).

On to `COc1cc(/C=N/Nc2nn3cnnc3c3ccccc23)cc(OC)c1OC`, for which the inhibition was 25.2% (active).

Turning to `Clc1ccc(CN2CCCCCC2)cc1Cl`, the inhibition was -2.14% (inactive).

With `COc1ccc(S(=O)(=O)NCC(=O)NCc2cc(=O)n(C)c(=O)n2C)cc1F`, the inhibition was -1.12% (inactive).

Consider `CC(Nc1nc(N2CCOCC2)nc2ccccc12)c1ccccc1` (configuration not stated), for which the inhibition is -1.07% (inactive).

`COc1ccc(S(=O)(=O)N2CCN(C(=O)N(C)C)C2C)cc1` (configuration not stated): the inhibition was -2.86% (inactive).

Consider `Cc1ccc2c(=O)cc(C(=O)NCCc3ccc(S(N)(=O)=O)cc3)oc2c1C`, for which the inhibition is 5.69% (inactive).

Take `CCc1ccc(/C=C2\SC(N3CCOCC3)=NC2=O)cc1`: the inhibition was -0.98% (inactive).

Regarding `O=C1CC(C(F)(F)C(F)(F)C(F)(F)C(F)(F)F)=Nc2ccccc2N1`, the inhibition is -4.82% (inactive).

Take `CC(CCc1ccccc1)NC(=O)c1cnc(Cl)c(Cl)c1` (configuration not stated): the inhibition was -3.59% (inactive).

As for `CCOC(=O)C1(Cc2ccccc2C)CCCN(C(=O)CCc2c(C)noc2C)C1` (configuration not stated), the inhibition is 0.38% (inactive).

As to `COCCCNC(=O)[C@H]1N2C(=O)c3ccccc3C2SC1(C)C` (some centres not stated), the inhibition was 0.11% (inactive).

`Cc1ccc(Oc2nc3ccccc3n3c(C)nnc23)cc1`: the inhibition is 0.26% (inactive).

`COc1ccc(NS(=O)(=O)c2cc3c(cc2C)N(C(C)=O)CCO3)cc1`: the inhibition is -3.48% (inactive).

For the compound `CC(C(=O)NC1CCCCC1)N1C(=O)c2cccc3cccc1c23` (configuration not stated), the inhibition is 0.01% (inactive).

As to `CCCCn1c(N)c(N(CC)C(=O)c2ccccc2C(F)(F)F)c(=O)[nH]c1=O`, the inhibition is -0.36% (inactive).

Regarding `COc1ccc(CN2CC(C(=O)NC3CCCCC3)CC2=O)cc1` (configuration not stated), the inhibition was 0.64% (inactive).

Regarding `COc1ccc(-c2ccc(CNCCCN3CCOCC3)o2)cc1Cl`, the inhibition is -0.71% (inactive).

As to `COc1ccc2nc(/N=C(\N)NC(=O)Nc3ccccc3)nc(C)c2c1`, the inhibition is -0.81% (inactive).

For the compound `CC(=O)Oc1ccc(-c2nc3c(C)cccc3c(=O)o2)cc1`, the inhibition is -0.68% (inactive).

`CCc1cc(=O)oc2cc(C)cc(OC(C)C(=O)O)c12` (configuration not stated): the inhibition was -2.35% (inactive).

As for `NS(=O)(=O)c1ccc(NC(=O)COC(=O)c2c3c(nc4ccccc24)/C(=C\c2ccc4c(c2)OCO4)CCC3)cc1`, the inhibition was 23.9% (active).

With `CCn1c(=O)n(CC)c2cc(N3CCCC3)c(NC(=O)c3ccccc3Br)cc21`, the inhibition was 0.64% (inactive).

As for `CCOC(=O)N1CCC(N2Cc3cccc(C(=O)Nc4ccc(S(=O)(=O)N(CC)CC)cc4)c3C2=O)CC1`, the inhibition was 1.9% (inactive).

On to `CCCc1cc(=O)oc2cc(OCC(=O)Nc3ccc(CN4CCOCC4)cc3)c(Cl)cc12`, for which the inhibition is 0.28% (inactive).

With `COc1ccc(CCn2c(=N)c(C(=O)NCC3CCCO3)cc3c(=O)n4cccc(C)c4nc32)cc1OC` (configuration not stated), the inhibition was 16.1% (active).

In the case of `CN(C)CCCn1c(=O)n(Cc2ccccc2)c(=O)c2c3c(sc21)CCCCC3`, the inhibition is -0.19% (inactive).

Take `CCN1CCN(CCNC(=O)c2ccc(/C=C3/Sc4ccccc4N(Cc4cccc(C)c4)C3=O)cc2)CC1`: the inhibition was -2.77% (inactive).

Regarding `COC(=O)Cc1cc(=O)oc2c(C)c(O)ccc12`, the inhibition was -5.11% (inactive).

Consider `CN(C)/C=C1/C(=O)Nc2ccccc21`, for which the inhibition was -0.22% (inactive).

For `COc1ccccc1NC(=O)c1cc(N2C(=O)C3C4CCC(C4)C3C2=O)ccc1Cl` (configuration not stated), the inhibition was -0.65% (inactive).

`Cc1cc(OCC(=O)Nc2c(C)n(C)n(-c3ccccc3)c2=O)ccc1[N+](=O)[O-]`: the inhibition was -4.47% (inactive).

As for `COC(=O)c1ccc(-c2noc(CN(Cc3ccccn3)CC3CCCO3)n2)cc1` (configuration not stated), the inhibition is 19.8% (active).

On to `Clc1ccc(C2=CSC3=Nc4cccc5cccc(c45)N23)cc1`, for which the inhibition was 1.95% (inactive).

Consider `O=S(=O)(c1ccc(Br)cc1)N1CCC(c2nc3ccccc3[nH]2)CC1`, for which the inhibition was -4.39% (inactive).

`CCC(=O)N1c2ccc(S(=O)(=O)NCc3ccco3)cc2CC1C` (configuration not stated): the inhibition was -0.12% (inactive).

For `COc1cc(NC(=O)C2=C(C)OCCS2)c(Cl)cc1C(=O)NCCN1CCN(C)CC1`, the inhibition was 25.9% (active).

Turning to `CNC(=O)c1cc2c(ccc3ccccc32)oc1=N`, the inhibition is 0.24% (inactive).

For `CN(Cc1ccccn1)Cc1nc(-c2ccc(Cl)cc2)no1`, the inhibition was -2.91% (inactive).

Regarding `O=C(CSc1ccc(-c2ccco2)nn1)Nc1cccc(F)c1`, the inhibition is -1.64% (inactive).

Consider `Cc1cc2c(cc1C)[n+](C)cn2CC(O)COCC1CC=CCC1` (configuration not stated), for which the inhibition is -3.17% (inactive).

Consider `COc1cc(/C=C2\CCCc3c2nc2ccccc2c3C(=O)O)cc(Cl)c1O`, for which the inhibition was 2.46% (inactive).

With `CCC(=C/c1sc2ccc3ccccc3c2[n+]1C)/C=C1\Sc2ccc3ccccc3c2N1C`, the inhibition is 18.2% (active).

In the case of `Cc1c2cnn(CC(=O)NCc3ccccn3)c(=O)c2c(C)n1Cc1ccc(Cl)cc1`, the inhibition is -1.23% (inactive).

Regarding `O=C(CCC(=O)N/N=C/c1ccc(Br)o1)N/N=C/c1ccc(Br)o1`, the inhibition is -1.34% (inactive).
